This is a sample that favours compounds with a hit; in the whole collection about 2.8% have one here.
WRN helicase inh: qHTS for Inhibitors of WRN Helicase; hit rate 0.46% among 360,000; WRN helicase unwinding, fluorescent forked duplex, kinetic; Bifunctional 3'-5' exonuclease/ATP-dependent helicase WRN (Homo sapiens), Q14191; Potency, µM (doses to about 114 µM), without a hit: at the highest dose activity change, negative = inhibition, hits mostly inhibitors; AID 651768, 2012; further: potency means the concentration at half of the fitted maximal effect; on the % scale 0 is the no-effect control and ±100 the full control effect; nearly all actives have a fitted effect of over 55% in size
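Enzyme (20 nM final) and test compound sit together 15 min at room temperature before substrate addition. Substrate is a single-forked duplex oligonucleotide (100 nM) labelled with fluorophore and quencher, with 2 mM ATP; helicase unwinding raises red fluorescence, read kinetically.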
POLI inh: qHTS for Inhibitors of Polymerase Iota | DNA polymerase iota (Homo sapiens), Q9UNA4 | Pol iota fluorescent replication assay, 10 min | Potency, µM (series often up to 115 µM), without a hit: top-dose activity, negative = inhibition, usual class: inhibitors | hit rate 1% among 390,000; further: potency means the concentration at half of the fitted maximal effect
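Pol iota at 10 nM preincubated 15 min with compounds at room temperature; reaction started with fluorescent substrate, 50 nM final. Fluorescence read kinetically at 0 and 10 min; buffer-only wells as negative control.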
POLH inh: qHTS for Inhibitors of Polymerase Eta. DNA polymerase eta (Homo sapiens), Q9Y253. recombinant Pol eta, fluorescent DNA replication assay. Potency, µM (doses to about 114 µM), without a hit: at the top dose activity change, negative = inhibition, usual class: inhibitors. hit rate 1.2% among 390,000. AID 588591, 2011; further: potency means the concentration at half of the fitted maximal effect; on the % scale 0 is the no-effect control and ±100 the full control effect
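Pol eta at 10 nM preincubated with compounds 15 min at room temperature; reaction started with fluorescent substrate (50 nM final) and read kinetically at 0 and 10 min.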
POLB inh: qHTS Assay for Inhibitors of DNA Polymerase Beta; Pol beta primer extension/strand displacement, fluorescence kinetic; Potency, µM (top dose mostly 114 µM), inactives show at the highest dose activity change, negative = inhibition, actives largely listed as inhibitors; hit rate 1.3% among 340,000; AID 485314, 2010; further: potency means the concentration at half of the fitted maximal effect; on the % scale 0 is the no-effect control and ±100 the full control effect
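Human Pol beta at 10 nM; strand-displacement substrate 50 nM final. Compound exposure 15 min at room temperature before start, reaction 10 min at room temperature.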
POLK inh: qHTS for Inhibitors of Polymerase Kappa | DNA polymerase kappa (Homo sapiens), Q9UBT6 | purified Pol kappa, fluorescent DNA synthesis assay, 10 min | Potency, µM (highest dose often 107 µM), for inactives: at the highest dose activity, negative = inhibition, actives largely listed as inhibitors | hit rate 0.53% among 400,000; further: potency means the concentration at half of the fitted maximal effect; on the % scale 0 is the no-effect control and ±100 the full control effect
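Readout: fluorescence, taken kinetically at 0 and 10 min. Conditions: 10 nM Pol kappa, 15 min RT compound preincubation, 50 nM substrate final. Controls: enzyme-free buffer wells.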
PI5P4Ka inh: qHTS for Inhibitors of phosphatidylinositol 5-phosphate 4-kinase (PI5P4K). hit rate 1.2% among 330,000. AID 652105, 2013. max response, %. PI5P4Kalpha enzyme, ADP-Glo luminescence, 60 min; stronger effect = lower value; active means max response of -50% or lower; inconclusive means between -30% and -50%; inactive means -30% or higher; further: value at the top dose of about 77 µM; on the % scale 0 is the no-effect control and ±100 the full control effect
Target sequence (P48426 whole entry, looked up): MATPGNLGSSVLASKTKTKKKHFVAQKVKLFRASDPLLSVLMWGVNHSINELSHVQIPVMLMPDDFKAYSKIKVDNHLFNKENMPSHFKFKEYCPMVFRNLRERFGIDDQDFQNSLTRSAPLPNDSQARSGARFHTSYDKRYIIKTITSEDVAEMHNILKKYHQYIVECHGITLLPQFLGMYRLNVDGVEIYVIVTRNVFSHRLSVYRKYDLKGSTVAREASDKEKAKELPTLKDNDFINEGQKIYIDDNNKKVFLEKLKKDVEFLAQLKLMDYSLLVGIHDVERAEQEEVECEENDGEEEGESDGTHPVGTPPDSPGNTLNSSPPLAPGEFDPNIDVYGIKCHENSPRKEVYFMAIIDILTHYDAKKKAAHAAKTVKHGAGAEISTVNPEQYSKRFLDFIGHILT
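ADP-Glo luminescence end-point after a 60 min room-temperature kinase reaction. PI5P4Kalpha and substrate in HEPES pH 7.4 buffer with EGTA, 0.1% CHAPS and 5% DMSO; ATP at 5 microM final.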
Active calls of the source: *; ? = inconclusive; · = not tested or not shown; ! = not confirmed by another sample; [ ] = dose if it differs, or a comment. Unless noted, the call rests on the fitted dose curve; in most records, active means well fitted curve in the direction sought with a large enough effect; inconclusive means small, poorly fitted or top-dose-only effect, or another doubt; inactive means no such curve, though single readings can be large; an effect the other way counts as inactive or inconclusive.

SMILES	WRN helicase inh	POLI inh	POLH inh	POLB inh	POLK inh	PI5P4Ka inh
COc1ccc(OC)c(NC(=O)CSc2nc3[nH]c(=O)[nH]c(=O)c3s2)c1	-28%	?	50µM*	·	-20%	?
O=C1NC(=S)S/C1=C\c1coc2ccc(O)cc2c1=O	?	?	50µM*	?	-20%	-100*
Cc1cc(N)ccc1N1CCCC1	50µM*	?	1%	97%	0%	-72*
CC1=C(C(=O)Nc2ccccc2)C2(CCCCC2)C(C#N)=C(S)N1	?	-7%	-8%	-26%	-17%	-58*
CCCCC(=O)N(C)c1c(CC)nc2c(OCc3ccc(C(F)(F)F)cc3)cccn12	-6%	·	·	·	·	-2
CCOC(=O)[C@]12CCC=C1N(Cc1ccco1)C(=O)[C@H](CC(=O)NCC13CC4CC(CC(C4)C1)C3)C2	-2%	·	·	·	·	-13
Cc1ccc(C(=O)Nc2cccc(C(F)(F)F)c2)cc1NC(=O)c1c[nH]c2cc(C(F)(F)F)ccc2c1=O	-5%	-13%	-11%	·	5%	-1
CN(C)CCOc1nc(-c2ccccc2)nc2c1oc1ccccc12	12%[57.1 µM]	?	?	45µM*	-21%	16
CCc1ccc(-c2csc3ncn(CC)c(=O)c23)cc1	4%	9%	-14%	-26%	-1%	2
Cc1cccc(Cc2cnc(N3C(=N)SC(C)C3=O)s2)c1 (stereo unspecified)	3%	59%	6%	12%	1%	-6
O=C(Nc1cccc(Cl)c1)c1cccc(N2C(=O)C3CC=CCC3C2=O)c1 (stereo unspecified)	-24%	?	-21%	16µM*	-18%	-6
O=C(NCc1cccs1)C1CC(c2ccc(Cl)cc2)=NO1 (stereo unspecified)	-8%	27%	7%	-16%	1%	5
C=C(C)C(=O)Nc1cccc(C2=NOC3(C2)C[C@H](C(N)=O)N(C(=O)CC#N)C3)c1 (stereo partly specified)	-32%	?	20µM*	35µM*	?	-20
COc1ccc(F)cc1-c1cc(NC=O)c2ncc(-c3cccc(C(=O)N(C)C)c3)n2c1	-10%	·	·	·	·	-51*
CCOC(=O)c1cnc(NCc2ccc(OC)cc2OC)c2ccccc12	·	89µM*	-17%	6%	-14%[60.1 µM]	·
COc1ccc(-n2c(-c3ccc(Cl)cc3)c[n+]3c2CCc2ccccc2-3)cc1	6%	33%	-18%	0%	-4%	4
COc1cccc(CNC(=O)Cn2nc(C)c3sc4ccccc4c3c2=O)c1OC	·	-10%	-15%	-16%	-2%	·
Cc1ccc(-n2nnc(C(=O)Nc3cc(F)ccc3F)c2C)cc1F	·	25%	-21%	1%	1%	·
COc1ccccc1NS(=O)(=O)c1ccc(C(=O)NCC(c2ccccc2OC)N2CCCC2)cc1 (stereo unspecified)	9%	12%	-18%	·	7%	-5
CCOc1ccc(-c2nnc(SCC(=O)c3ccc(Br)cc3)n2-c2ccccc2)cc1	·	?	-6%	-15%	-22%	·
CCOc1ccc(Br)cc1/C=N/O	-15%	-2%	2%	26%	-13%	·
CCc1cc2cc(C(=O)Nc3ccc(F)cc3)sc2s1	-8%	?	?	56µM*	-5%	-4
CC(C)(C)c1ccc(-c2nc(SCCOc3ccc(Cl)cc3)n3[nH]c(=O)cc3n2)cc1	·	11%	50µM*	?	-19%	·
O=C(Nc1ccc(Cl)cc1)c1ccc2c(c1)S(=O)(=O)c1ccccc1C2=O	6%	6%	0%	·	13%	-4
Cc1cc(C)c(O)c(CN(C)Cc2cc(Cl)cc(Cl)c2O)c1	-10%	70%	-14%	·	-29%	2
SMILES	WRN helicase inh	POLI inh	POLH inh	POLB inh	POLK inh	PI5P4Ka inh
O=C(NCc1ccccc1)c1onc(CSc2ccccc2)c1C(=O)NCC1CC1	-8%	-3%	-18%	-4%	-6%	5
N#C/C(=C\c1ccc(-c2ccc(C(=O)O)cc2)o1)C(=O)NCC1CCCO1 (stereo unspecified)	-14%	?	13µM*	16µM*	?	-27
COc1cc(N2C(=O)C=CC2=O)ccc1N1C(=O)C=CC1=O	20µM*	40µM*	25µM*	·	40µM*	-68*
CCOCCC(=O)Nc1cc(Cl)ccc1OC	10%	16%	-15%	?	-5%	·
Cn1cc(NC(=O)c2cc(NC(=O)c3cc(NC=O)cn3C)cn2C)cc1C(=O)NCCC(=N)N	·	·	·	14µM*	0.79µM*	·
Cc1coc2c(C)c3oc(=O)c(CCC(=O)N[C@@H](C)C(=O)N[C@@H](Cc4ccccc4)C(=O)O)c(C)c3cc12	-18%	-12%	28µM*	?	?	4
O=S(=O)(Nc1ncccn1)c1cc(Cl)ccc1Cl	2%	111%	-6%	34%	-6%	1
O=C(Nc1cc(S(=O)(=O)N2CCCCC2)ccc1N1CCCCC1)C1CC1	-7%	0%	-23%	11%	-17%	-2
O=C1C=C(c2cc(F)ccc2F)C[C@@H](c2ccc(F)cc2)C1	17%	19%	-19%	·	7%	-7
CSc1nc(C)c2c(n1)N(c1ccc(O)cc1)CC2	-19%	?	35µM*	?	-33%	1
FC(F)OC(Cl)C(F)(F)F (stereo unspecified)	·	·	·	·	-7%[19.4 µM]	·
COC(=O)CCC(=O)OC1(C)C(=O)C=C2C=C(C3CC3)N(CCCCO)C=C2C1=O (stereo unspecified)	7%	25µM*	7%	-2%	-30%	0
CCC1(OC(=O)CN(C)C)C(=O)OCc2c1cc1n(c2=O)Cc2cc3c(N)cccc3nc2-1 (stereo unspecified)	?	8.9µM*	7.9µM*	·	?	-2
Cc1cccc(CNC(=O)CCn2c(=O)c3cccn3c3ccc(F)cc32)c1	·	18%	9%	0%	-4%	·
O=S(=O)(c1ccc2oc(=S)[nH]c2c1)N1CCCCC1	4%	33%	-16%	-4%	-11%	?
CC(C)c1ccc(Nc2n[nH]c(=S)s2)cc1	-4%	·	·	·	·	-65*
N#CCC(=O)Nc1ccc(C(=O)OCC(=O)NNC(=O)c2cccs2)cc1	-27%	?	?	·	-9%	-28
CCN1CCN(Cc2ccc(NC(=O)c3cc(NC(=O)c4cncc(-c5cccs5)c4)cc(OC)c3)cc2C(F)(F)F)CC1	8%	?	-6%	27%	-2%	-67*!
COc1ccc(-c2cc(C)no2)cc1S(=O)(=O)NCc1cccs1	·	3%	-4%	-4%	-5%	·
CC(=O)Nc1ccc2c(=O)n(-c3ccccc3)sc2c1	-4%	·	-13%	·	·	-105*
CCc1cccc(NC(=O)CCc2nc3sc4c(c3c(=O)[nH]2)CCCC4)c1	-10%[11.6 µM]	18µM*	32µM*	·	?	?
COc1ccc(OC)c(NC(=O)c2ccc(OCC(=O)N3CCOCC3)c(OC)c2)c1	-10%	65%	-13%	·	2%	-4

High-throughput results: PubChem, National Center for Advancing Translational Sciences (NCATS)
